# Source: PubChem BioAssay AID686978 (National Center for Advancing Translational Sciences (NCATS), 2013)
# “And” between values parts separate entries of the source, which are not always exact repeats. Equal entries are not always repeated. About 64,000 (15%) of roughly 420,000 compounds were called active. Inconclusive results (about 27%) are left out. Calls follow the shape of the dose curve; as a rule, active = well fitted inhibition curve with a large enough effect; inconclusive = small, poorly fitted or top-dose-only effect; inactive = flat fitted curve, though single readings scatter. Only a sample is shown. Entries that show only a call come without a potency.
# Experiment: qHTS for Inhibitors of human tyrosyl-DNA phosphodiesterase 1 (TDP1): qHTS in cells in absence of CPT; also: nearly all actives have a fitted effect of over 55% in size
# Settings: DT40 Tdp1-/- hTDP1 cells, no CPT, ATP luminescence, 48 h; activity change, negative = growth inhibition: at 46.2 µM (top of the series)
# Outline: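 A cellular qHTS used chicken DT40 cells lacking endogenous Tdp1 but carrying stably transfected human TDP1. Compounds were applied without camptothecin, and cell growth kinetics were judged by ATP-dependent luminescence after ≥48 hr.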
# Potency is read from the fitted curve at half-maximal effect.
row,SMILES,Potency
1,NS(=O)(=O)c1cc2c(cc1Cl)NC(C(Cl)Cl)NS2(=O)=O (stereo not given),inactive
2,CCOc1ccc(C(=O)NC(C(=O)NCc2ccccn2)C(C)C)cc1 (stereo not given),inactive
3,O=[N+]([O-])c1ccc2c(c1)C(O)n1nc(-c3ccccc3)nc1S2 (stereo not given),inactive
4,CC(C)(C)c1ccc(/C=C2\Oc3c(ccc(O)c3CN3CCN(CCO)CC3)C2=O)cc1,inactive
5,Cc1ccc(C(=O)CSc2ccccc2C(=O)O)cc1,inactive
6,CCn1cc(CNC(=O)c2cc([N+](=O)[O-])c(C)c([N+](=O)[O-])c2)cn1,inactive
7,COc1ccc(OC)c(C(=O)NC2CCCc3c2cnn3-c2cc(C)cc(C)c2)c1 (stereo not given),16.4 µM (active)
8,CC(=O)NCCC(=O)Nc1nc(C)c(Cc2ccc3c(c2)OCO3)s1,inactive
9,Cc1cccc(-c2nc(SCC(=O)Nc3cc(C)on3)c3c(=O)n(C)c(=O)n(C)c3n2)c1,inactive
10,COc1ccc(NC(=O)CSc2nc(SC)ns2)c(OC)c1,inactive
11,Cc1ccc(S(=O)(=O)/N=C(\N)c2ccc(F)cc2)cc1,inactive
12,CCCNC(=O)C1(C)CCN1C(=O)Cc1ccc(-c2ccccc2)cc1 (stereo not given),9.2 µM (active)
13,Cc1ccccc1C(=O)N1CCN(c2ccc(NC(=O)c3cccs3)cc2)CC1,16.4 µM (active)
14,CCn1c(CNC(=O)c2cc(OC)c(OC)c(OC)c2)cc2cc(C)ccc21,13 µM (active)
15,Cc1nnc2sc(-c3ccco3)nn12,inactive
16,CCn1c(=O)cc(O)c2ccccc21,inactive
17,Cc1ccccc1S(=O)(=O)N1[C@@H](c2cccc(Cl)c2)C(C(=O)OC(C)(C)C)=CC[C@H]1c1ccc(Cl)cc1,16.4 µM (active)
18,COc1ccc(CCNc2ncnc3nc[nH]c23)cc1OC,11.6 µM (active)
19,Cc1nc(N)sc1-c1ccccc1,inactive
20,COc1ccc(-c2[nH]nc(-c3ccccc3)c2-c2nc3ccccc3[nH]2)cc1,inactive
21,O=C(CSc1nc(-c2ccco2)cc(C(F)(F)F)n1)NCc1cccs1,inactive
22,O=C(O)Cc1ccc(NC(=O)C2CCCCC2C(=O)O)cc1 (stereo not given),inactive
23,CN1CCCN(S(=O)(=O)c2ccc3c(c2)OCCO3)CC1,inactive
24,Cc1ccc(C(=O)NC(C)C(c2cccs2)N2CCOCC2)cc1C (stereo not given),18.4 µM (active)
25,CN(CC(=O)NC(=O)Nc1ccccc1F)Cc1ccccc1,inactive

row,SMILES,Potency
1,Clc1ccc(-c2ncc3ccccn23)c(Cl)c1,inactive
2,NC(=O)c1ccc(NC(=O)COC(=O)C(Cc2ccccc2)NC(=O)c2ccccc2)cc1 (stereo not given),inactive
3,CCCCCc1ccc(-c2ccc(OCC)cc2)nc1,inactive
4,CC[C@]1(O)C[C@@H]2CN(CCc3c([nH]c4ccccc34)[C@@](C(=O)OC)(c3cc4c(cc3OC)N(C)[C@H]3[C@@](O)(C(=O)OC)[C@H](OC(C)=O)[C@]5(CC)C=CCN6CC[C@]43[C@@H]65)C2)C1,51.7 nM (active) and 59.6 nM (active) and 82 nM (active)
5,COC(=O)CN1C(C)=Nc2ccc(Br)cc2C1c1ccccc1 (stereo not given),inactive
6,O=C1CC[C@H](O)CCN1[C@H](CSc1ccc(Br)cc1)Cc1ccccc1,15.8 µM (active) and 16.4 µM (active)
7,Cc1ccc(N(C(=O)C(F)(F)F)C(C(=O)NC2CCCCC2)c2ccncc2)cc1C (stereo not given),18.4 µM (active)
8,Cc1ccc(NC(=O)CN2CCc3ccccc3C2)cc1,inactive
9,N#CC1(Nc2ccc(-c3ccc(Cl)cc3)cc2)CCCC1,inactive
10,O=C(Nc1ccc(F)c([N+](=O)[O-])c1)C1CCCO1 (stereo not given),inactive
11,NC(=O)C1CCN(C(=O)c2ccc3c(=O)n(Cc4cccc(Br)c4)c(=S)[nH]c3c2)CC1,inactive
12,CC(=O)c1ccc(S(=O)(=O)NC2CC(=O)N(c3ccc4c(c3)OCCO4)C2)cc1 (stereo not given),inactive
13,O=C(CN1CCCCCC1)NCCN1C(=O)S/C(=C\c2ccccc2Cl)C1=O,inactive
14,CN(C)C(=O)c1cccn(Cc2cccc(C(F)(F)F)c2)c1=O,inactive
15,CCOc1ccccc1NC(=O)CCS(=O)(=O)c1cccc2nsnc12,inactive
16,CC(=O)Nc1ccc(S(=O)(=O)N2CCN(S(=O)(=O)c3cccs3)CC2)cc1,inactive
17,Cc1ccc(-c2cc(C(=O)Nc3nn[nH]n3)c3ccccc3n2)c(C)c1,inactive
18,C=CCN1C(=O)c2ccc(C(=O)N3CCC(C(=O)OCC)CC3)cc2C1=O,inactive
19,CCOC(=O)c1ccc(Nc2cc(C)nc3nc(C)nn23)cc1,inactive
20,Cc1cccc(C)c1NC(=O)CCS(=O)(=O)c1cccc2nsnc12,inactive
21,COCCCn1c(SCC(=O)NC2CCCC2)nnc1-c1ccccc1,inactive
22,CS(=O)(=O)N(CC(=O)N1CCCCCC1)c1cccc(Cl)c1Cl,inactive
23,Cn1nc(C(F)(F)F)cc1-c1ccc(/C=C(\C#N)C(=O)c2cccc(C(F)(F)F)c2)s1,inactive
24,CCOc1ncccc1C(=O)N(C)CC(=O)Nc1ccc(F)cc1,inactive
25,COC(=O)c1ccc(CN(c2ccccc2OC)S(=O)(=O)c2cccs2)o1,23.1 µM (active)

row,SMILES,Potency
1,COc1ccccc1NC(=O)C1CCCN1S(=O)(=O)c1ccc(Cl)cc1 (stereo not given),16.4 µM (active)
2,O=C(N/N=C/c1ccccc1O)/C(=C/c1ccccc1)CCO,5.17 µM (active)
3,COCCNC(=O)CN1C(=O)CSc2ncccc21,inactive
4,CC[C@H](C)[C@@H](C(=O)N1CCNCC1)n1cc([C@@H](N)Cc2ccc(O)cc2)nn1,inactive
5,CCC(C)Nc1oc(-c2ccc(COc3ccc(Cl)cc3)o2)nc1C#N (stereo not given),23.1 µM (active)
6,COc1ccc2[nH]c(=O)c(C3c4cc(OC)c(OC)cc4CCN3C(=O)c3ccco3)cc2c1 (stereo not given),inactive
7,Cc1ccccc1C(=O)O,inactive
8,COc1ccc(Cl)cc1NC(=O)NCC1CCN(Cc2ccccc2F)CC1,inactive
9,CC(=O)NC(CC(=O)Nc1cccc(S(=O)(=O)N2CCCC2)c1)c1ccccc1 (stereo not given),inactive
10,COc1ccccc1NC(=O)c1sc2nc(C)c(C(=O)Nc3ccc(Cl)cc3)c(-c3ccc(Br)cc3)c2c1N,16.4 µM (active)
11,COc1ccc(N2C(=O)c3ccccc3NC2c2ccc(OC)c(CN3CCOCC3)c2)cc1 (stereo not given),inactive
12,CC(C)(C)n1c(=O)[nH]c2c(c1=O)CCC2,inactive
13,CCCCN(C(=O)C(CCSC)N1C(=O)c2ccccc2C1=O)c1c(N)n(CCC)c(=O)[nH]c1=O (stereo not given),inactive
14,CCOC(=O)C1(CC2CCCCO2)CCN(Cc2nc(-c3cccs3)oc2C)CC1 (stereo not given),16.4 µM (active)
15,CN(C)C1=NC[C@H](Cc2ccccc2)N1CCc1ccc(F)cc1,inactive
16,CC1(C(=O)NS(=O)(=O)c2ccc3ccccc3c2)CCN1C(=O)C1(c2ccc(Cl)cc2)CCC1 (stereo not given),inactive
17,CCOc1ccccc1NC(=O)Nc1cc(OC)ccc1OC,inactive
18,CCCCCCN1CCN(C2CN(Cc3cn(CCCCCC)nn3)S(=O)(=O)C2)CC1 (stereo not given),20.6 µM (active)
19,NNC(=O)c1ccc(Cl)cc1Cl,inactive
20,CCOc1cc(/C=C(/C#N)c2ccc(Cl)cc2)cc(Cl)c1OCC(=O)O,inactive
21,Oc1c(C(c2ccco2)N2CCC3(CC2)OCCO3)sc2ncnn12 (stereo not given),inactive
22,C=CCn1c(CCNC(=O)c2ccccc2F)nnc1SCC(=O)Nc1ccc(OC)cc1,inactive
23,COCCSc1nnc(NC(=O)CCS(=O)(=O)Cc2ccccc2)s1,inactive
24,O=c1[nH]nc(CSCc2ccccc2Cl)[nH]1,inactive
25,COc1ccc(/C=C/c2noc(-c3ccccc3OC(C)=O)n2)cc1,inactive

row,SMILES,Potency
1,C=CCCC(=O)N1C[C@H]2CON(C)[C@H]2C[C@H]1c1cccc(Nc2ccccc2)c1,inactive
2,CCc1ccccc1NS(=O)(=O)c1ccc2nc(-c3ccccc3)[nH]c2c1,9.2 µM (active)
3,CN(C)c1ccc(C2N(C)C(=O)c3ccccc3N2C)cc1 (stereo not given),inactive
4,CCCc1c(C)nc2c(Br)cccc2c1Cl,inactive
5,O=C1CCN(C(=S)NCCc2ccccc2)CC1,inactive
6,CCC(C(=O)N1CCN(S(=O)(=O)c2sc(C(=O)O)c(C)c2C(=O)O)CC1)c1ccccc1 (stereo not given),inactive
7,COC(=O)c1ccc(C)c(NC(=O)Cn2c(C)csc2=O)c1,inactive
8,O=C1CC(Sc2ncn[nH]2)C(=O)N1c1ccccc1 (stereo not given),11.6 µM (active)
9,CCN(CC)CCNC(=O)c1ccc(NC(=O)c2cc(-c3ccncc3)nc3ccccc23)cc1,23.1 µM (active)
10,CN(c1ccccc1)S(=O)(=O)c1ccc(C(=O)N2CCN(c3ccccc3Cl)CC2)cc1,20.6 µM (active)
11,Cn1cccc1C(=O)N1CCc2ccccc2C1,inactive
12,Cc1cnc(CNc2ncncc2-c2ccccc2Cl)cn1,inactive
13,CN(CCC(=O)Nc1cc(S(=O)(=O)N(C)C)ccc1Cl)CC(=O)Nc1ccc(F)cc1,inactive
14,CCOC(=O)N1CCC(NC(=O)COc2cc(=O)n(C)c3ccccc23)CC1,inactive
15,CCCCCCCCCCCCCCCCO,inactive
16,CN(CCC#N)c1ccc(C=O)cc1,inactive
17,COc1ccc(/C=C/c2c(-c3cccc(C)c3)oc3ccc(-c4ccc5c(c4)OCO5)cc23)cc1,inactive
18,COc1ccc(NC(=O)COC(=O)c2ccncc2)c(OC)c1,inactive
19,CCN1CCCC1CNC(=O)Cn1cnc2ccc(S(=O)(=O)N3CCC(C)CC3)cc2c1=O (stereo not given),inactive
20,Nc1ccccc1SC(C[N+](=O)[O-])c1ccccc1 (stereo not given),2.31 µM (active)
21,COc1ccc(OC)c(Cc2nnc(CCC(=O)NC3CCCC3)o2)c1,inactive
22,C/C(=N\N)c1c(-c2ccccc2)c2cc(Br)ccc2[nH]c1=O,inactive
23,COc1cc2c(cc1OC)CC(=O)N(CCCN(C)C[C@H]1Cc3cc(OC)c(OC)cc31)CC2,inactive
24,COc1ccc(C(=O)NCc2nnc(SCC(=O)Nc3cccc(OC)c3)o2)cc1,inactive
25,COc1ccc(CCN2C(=O)C3CC=C(C)CC3C2=O)cc1OC (stereo not given),inactive
